{"source": "the supplement of paper PMC5919970", "system": "TYKNU", "assay": "fractional viability relative to vehicle; TYKNU is a high-grade serous ovarian cancer line; higher = less growth inhibition", "settings": "72 h", "summary_of_the_method": "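TYKNU control cells or lentiCRISPRv2 knockout derivatives were seeded at 500 cells per well into drug-stamped 384-well plates holding a ~2100-compound library at 2 or 10 μM, in duplicate. Cells were grown at 37 °C in 5% CO2 in RPMI 1640 with 10% FBS, and drug treatment lasted 72 h. Viability was read by Cell Titer Glo luminescence. Duplicate treatment wells were averaged and normalised to duplicate control wells from the same plate position.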", "key": {"[1]": {"settings": "2uM, genotype: DNM1L knockout (sgDNM1L #1)"}, "[2]": {"settings": "2uM, genotype: sgCTRLA1 (non-targeting control)"}, "[3]": {"settings": "10uM, genotype: DNM1L knockout (sgDNM1L #1)"}, "[4]": {"settings": "10uM, genotype: sgCTRLA1 (non-targeting control)"}}, "note": "Counter-ions that a name gives are not always drawn. Whole data set: some 2,000 compounds, median “fractional viability relative to vehicle” near 0.91, cut for the lowest 2% near 0.045. The sample as a whole holds a higher share of the lowest values than the screen did."}
{"molecule": "Cn1cncc1[C@@](N)(c1ccc(Cl)cc1)c1ccc2c(c1)c(-c1cccc(Cl)c1)cc(=O)n2C", "note": "[Tipifarnib]", "values": [{"measurement": "fractional viability", "setting": "[1]", "result": 0.472}, {"measurement": "fractional viability", "setting": "[2]", "result": 0.64}, {"measurement": "fractional viability", "setting": "[3]", "result": 0.272}, {"measurement": "fractional viability", "setting": "[4]", "result": 0.366}]}
{"molecule": "Cc1nnc(C(C)C)n1C1C[C@H]2CC[C@@H](C1)N2CC[C@H](NC(=O)C1CCC(F)(F)CC1)c1ccccc1", "note": "(stereo in doubt) [Maraviroc]", "values": [{"measurement": "fractional viability", "setting": "[1]", "result": 0.973}, {"measurement": "fractional viability", "setting": "[2]", "result": 1.15}, {"measurement": "fractional viability", "setting": "[3]", "result": 0.873}, {"measurement": "fractional viability", "setting": "[4]", "result": 1.03}]}
{"molecule": "Cc1cc(-c2ncc(CC(=O)Nc3ccc(-c4cnccn4)cn3)cc2C)ccn1", "values": [{"measurement": "fractional viability", "setting": "[1]", "result": 0.863}, {"measurement": "fractional viability", "setting": "[2]", "result": 1.1}, {"measurement": "fractional viability", "setting": "[3]", "result": 0.665}, {"measurement": "fractional viability", "setting": "[4]", "result": 0.746}]}
{"molecule": "CC(C)c1onc(-c2c(Cl)cccc2Cl)c1COc1ccc(/C=C/c2cccc(C(=O)O)c2)c(Cl)c1", "values": [{"measurement": "fractional viability", "setting": "[1]", "result": 0.953}, {"measurement": "fractional viability", "setting": "[2]", "result": 1.1}, {"measurement": "fractional viability", "setting": "[3]", "result": 0.781}, {"measurement": "fractional viability", "setting": "[4]", "result": 1.09}]}
{"molecule": "c1ccc(Cn2c(-c3ccc(OC[C@H](C4CCNCC4)n4c(-c5ccccc5)nc5ccccc54)cc3)nc3ccccc32)cc1", "note": "[Deltarasin]", "values": [{"measurement": "fractional viability", "setting": "[1]", "result": 0.887}, {"measurement": "fractional viability", "setting": "[2]", "result": 0.966}, {"measurement": "fractional viability", "setting": "[3]", "result": 0.0145}, {"measurement": "fractional viability", "setting": "[4]", "result": 0.0132}]}
{"molecule": "c1cc(-c2cnn3cc(-c4ccc(OCCN5CCCCC5)cc4)cnc23)ccn1", "note": "[Dorsomorphin (Compound C)]", "values": [{"measurement": "fractional viability", "setting": "[1]", "result": 0.845}, {"measurement": "fractional viability", "setting": "[2]", "result": 0.916}, {"measurement": "fractional viability", "setting": "[3]", "result": 0.552}, {"measurement": "fractional viability", "setting": "[4]", "result": 0.503}]}
{"molecule": "C/C(=N\\NC(=S)N1CCC1)c1ccccn1", "values": [{"measurement": "fractional viability", "setting": "[1]", "result": 0.171}, {"measurement": "fractional viability", "setting": "[2]", "result": 0.137}, {"measurement": "fractional viability", "setting": "[3]", "result": 0.225}, {"measurement": "fractional viability", "setting": "[4]", "result": 0.167}]}
{"molecule": "Fc1ccc2[nH]ccc2c1-c1nc(N2CCOCC2)c2sc(CN3CCN(CC4CC4)CC3)cc2n1", "values": [{"measurement": "fractional viability", "setting": "[1]", "result": 0.883}, {"measurement": "fractional viability", "setting": "[2]", "result": 0.947}, {"measurement": "fractional viability", "setting": "[3]", "result": 0.634}, {"measurement": "fractional viability", "setting": "[4]", "result": 0.711}]}
{"molecule": "O=C(NC1CCN(CCCCC2(C(=O)NCC(F)(F)F)c3ccccc3-c3ccccc32)CC1)c1ccccc1-c1ccc(C(F)(F)F)cc1", "note": "[Lomitapide Mesylate]", "values": [{"measurement": "fractional viability", "setting": "[1]", "result": 0.573}, {"measurement": "fractional viability", "setting": "[2]", "result": 0.79}, {"measurement": "fractional viability", "setting": "[3]", "result": 0.0435}, {"measurement": "fractional viability", "setting": "[4]", "result": 0.0328}]}
{"molecule": "CC(=O)c1cc2c(o1)C(=O)c1ccccc1C2=O", "note": "[Napabucasin]", "values": [{"measurement": "fractional viability", "setting": "[1]", "result": 0.0305}, {"measurement": "fractional viability", "setting": "[2]", "result": 0.0196}, {"measurement": "fractional viability", "setting": "[3]", "result": 0.018}, {"measurement": "fractional viability", "setting": "[4]", "result": 0.0135}]}
{"molecule": "O=C(O)c1cc(=O)c2ccccc2o1", "note": "[Chromocarb]", "values": [{"measurement": "fractional viability", "setting": "[1]", "result": 0.948}, {"measurement": "fractional viability", "setting": "[2]", "result": 1.07}, {"measurement": "fractional viability", "setting": "[3]", "result": 0.923}, {"measurement": "fractional viability", "setting": "[4]", "result": 1.05}]}
{"molecule": "O=C1c2ccccc2C(=O)c2c1ccc(O)c2O", "note": "[Alizarin]", "values": [{"measurement": "fractional viability", "setting": "[1]", "result": 0.834}, {"measurement": "fractional viability", "setting": "[2]", "result": 1.1}, {"measurement": "fractional viability", "setting": "[3]", "result": 0.8}, {"measurement": "fractional viability", "setting": "[4]", "result": 1.06}]}
{"molecule": "Cc1ccc(NC(=O)c2cccc(C(C)(C)C#N)c2)cc1Nc1ccc2ncn(C)c(=O)c2c1", "values": [{"measurement": "fractional viability", "setting": "[1]", "result": 0.244}, {"measurement": "fractional viability", "setting": "[2]", "result": 0.283}, {"measurement": "fractional viability", "setting": "[3]", "result": 0.27}, {"measurement": "fractional viability", "setting": "[4]", "result": 0.31}]}
{"molecule": "CCNC(=O)C#Cc1ccc2c(C(=Nc3ccc(CN(C)C)cc3)c3ccccc3)c(O)[nH]c2c1", "values": [{"measurement": "fractional viability", "setting": "[1]", "result": 0.122}, {"measurement": "fractional viability", "setting": "[2]", "result": 0.0962}, {"measurement": "fractional viability", "setting": "[3]", "result": 0.0494}, {"measurement": "fractional viability", "setting": "[4]", "result": 0.0319}]}
{"molecule": "CN(C)Cc1cccc(N=C(c2ccccc2)c2c(O)[nH]c3cc(C(=O)N(C)C)ccc23)c1", "values": [{"measurement": "fractional viability", "setting": "[1]", "result": 1.01}, {"measurement": "fractional viability", "setting": "[2]", "result": 0.843}, {"measurement": "fractional viability", "setting": "[3]", "result": 0.588}, {"measurement": "fractional viability", "setting": "[4]", "result": 0.574}]}
{"molecule": "O=C([C@@H](Cc1cccc(C(F)(F)F)c1)NS(=O)(=O)c1cc(F)c2c(c1)CCNC2)N1CCCC1", "values": [{"measurement": "fractional viability", "setting": "[1]", "result": 0.927}, {"measurement": "fractional viability", "setting": "[2]", "result": 1.04}, {"measurement": "fractional viability", "setting": "[3]", "result": 0.863}, {"measurement": "fractional viability", "setting": "[4]", "result": 0.888}]}
{"molecule": "CC(C)CCNC(=O)[C@H](CC(C)C)NC(=O)[C@H]1O[C@@H]1C(=O)O", "note": "[Loxistatin Acid (E-64C)]", "values": [{"measurement": "fractional viability", "setting": "[1]", "result": 0.865}, {"measurement": "fractional viability", "setting": "[2]", "result": 0.938}, {"measurement": "fractional viability", "setting": "[3]", "result": 0.959}, {"measurement": "fractional viability", "setting": "[4]", "result": 0.802}]}
{"molecule": "CCCCC(=O)N(Cc1ccc(-c2ccccc2-c2nnn[nH]2)cc1)[C@H](C(=O)O)C(C)C.CCOC(=O)[C@H](C)C[C@@H](Cc1ccc(-c2ccccc2)cc1)NC(=O)CCC(=O)O", "values": [{"measurement": "fractional viability", "setting": "[1]", "result": 0.864}, {"measurement": "fractional viability", "setting": "[2]", "result": 0.941}, {"measurement": "fractional viability", "setting": "[3]", "result": 0.769}, {"measurement": "fractional viability", "setting": "[4]", "result": 0.732}]}
{"molecule": "CN1CCN(S(=O)(=O)c2ccc(-c3cnc(N)c(C(=O)Nc4cccnc4)n3)cc2)CC1", "values": [{"measurement": "fractional viability", "setting": "[1]", "result": 0.731}, {"measurement": "fractional viability", "setting": "[2]", "result": 1.08}, {"measurement": "fractional viability", "setting": "[3]", "result": 0.346}, {"measurement": "fractional viability", "setting": "[4]", "result": 0.474}]}
{"molecule": "O=C(O)C(Cc1ccccc1[N+](=O)[O-])=NNc1nc(-c2ccc(Cl)c(Cl)c2)cs1", "note": "(mixture of isomers)", "values": [{"measurement": "fractional viability", "setting": "[1]", "result": 0.727}, {"measurement": "fractional viability", "setting": "[2]", "result": 0.775}, {"measurement": "fractional viability", "setting": "[3]", "result": 0.717}, {"measurement": "fractional viability", "setting": "[4]", "result": 0.573}]}
